Results filed as inconclusive are left out. Calls of active or inactive are those of the source. The call rests on the fitted dose curve; in most records, active means well fitted curve in either direction with a large enough effect; inconclusive means small, poorly fitted or top-dose-only effect; inactive means no such curve, though single readings can be large or run the other way.
The compounds below were run against Lysosomal alpha-glucosidase (Homo sapiens) (UniProt P10253) (assay: Confirmation of Inhibitors and Activators of Human alpha-Glucosidase From Spleen Homogenate). Details: alpha-glucosidase enzyme activity; series mostly up to 60.5 µM; activity change, both directions: at the top concentration.
Procedure, shortened: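 Fluorogenic assay using human spleen homogenate (1 ug) as enzyme source with 1 mM 4-methylumbelliferyl-alpha-D-glucopyranoside, pH 5.0 citrate buffer, 40 min at 37 C. 4-MU read (Ex 365/Em 440) after NaOH/glycine stop; AC50 from Hill fits.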
Potency means the concentration at half of the fitted maximal effect.
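Wherever Potency is given: fluorescence of 4-methylumbelliferone released from a fluorogenic glucopyranoside substrate at pH 5.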
Wherever activity change, both directions is given: 0% is about no effect.

Activity change, both directions, inactive:
Cc1ccccc1S(=O)(=O)N1CCOCC1 -0.0363%
COc1ccc(/C=C/c2nnc(NC(=O)CSc3ccccc3)s2)cc1 2.85%
O=C(O)c1cc2c(ccc3ccccc32)o1 -0.045% [at 31.5 µM]
O=S(=O)(c1ccccc1)N1CCN(Cc2ccccc2)CC1 -2.68%
N#CCCN1CCN(S(=O)(=O)c2ccc(S(=O)(=O)N3CCOCC3)cc2)CC1 -6.93%
CCCN1CNc2c(c(=O)[nH]c(=S)n2CCc2ccccc2)C1 9.04% [at 31.5 µM]
COc1ccc(C(=O)N2CCN(c3ccc([N+](=O)[O-])c(NCCc4ccc(OC)c(OC)c4)c3)CC2)cc1 8.22%
c1ccc(-n2c(-c3cccs3)nc3nc4ccccc4nc32)cc1 17.9%
O=C(COC(=O)c1ccccc1Br)NCCc1ccc(F)cc1 1.18% [at 31.5 µM]
CC1OC(OC2C(CO)OC(OC3C(CO)OC(O)C(O)C3O)C(O)C2O)C(O)C(O)C1NC1C=C(CO)C(O)C(O)C1O (stereo not given) -74.5%
COc1cc(-c2cc(N3C(=O)Nc4ccccc4N3O)n[nH]2)cc(OC)c1OC -4.58% [at 31.5 µM]
COc1ccc(S(=O)(=O)N2CCN(C(=O)COc3ccc4c(C)cc(=O)oc4c3)CC2)cc1 -18.9%
COc1ccc(CCc2c[nH]c(=O)c3cncnc23)cc1OC 0.974%
CCCCN1C[C@H](O)[C@@H](O)[C@H](O)[C@H]1CO -99.2%
CC(N=C(NC#N)Nc1ccncc1)C(C)(C)C (stereo not given) 1.36%
Cc1ccc(-n2c3c(c(=O)[nH]c2=S)C(C(F)(F)F)(C(F)(F)F)NC(=O)N3)cc1 0.812% [at 31.5 µM]
Cc1nc(-n2nnc(CO)c2CO)nc2c1CCC2 9.14%
O=C(/C=C/c1ccc(O)c(O)c1)c1ccc(O[C@@H]2O[C@H](CO)[C@@H](O)[C@H](O)[C@H]2O)c(O)c1O -46.4%
COc1ccc(/C=C/c2nnc(NC(C)=O)s2)cc1 1.39%
O=S(=O)(c1ccc(Cl)cc1)N1CCOCC1 3.29%
O=C(c1ccccc1)N1CCN(C(=O)c2ccccc2)CC1 0.493%
COc1cccc2cc(-c3nc(-c4ccc(C)cc4)c(C)s3)c(=O)oc12 4.81%
O=C(c1ccccc1)N1CCN(C(=O)N(c2ccccc2)c2ccccc2)CC1 1.94%
CCOC(=O)c1c(-c2ccc(-c3ccccc3)cc2)csc1NC(=O)CCN1CCOCC1 3.92%
CC(C)(C)OC(=O)NCCCC[C@H](NC(=O)c1nc[nH]c1C(=O)NCc1ccccc1)C(=O)OC(C)(C)C -6.76%
Cc1ccc(CCNC(=O)CNC(=S)N(Cc2ccccc2)Cc2cccnc2)cc1 3%
CCN(CC)S(=O)(=O)c1ccc2c(c1)-c1cc(S(=O)(=O)N(CC)CC)ccc1C2=NNC(N)=S -5.38%
CCc1sc(-c2cc3ccccc3oc2=O)nc1-c1ccccc1 11.7%
Cc1cccn2c(=O)c3cc(C#N)c(=NC(=O)c4cccs4)n(CCCOC(C)C)c3nc12 4.63% [at 31.5 µM]
O=c1oc2ccc(Cl)cc2cc1-c1nc2c(s1)CCc1ccccc1-2 -1.76%

Potency, inactive:
Cc1ccc(S(=O)(=O)N2CCN(C(=O)N(c3ccccc3)c3ccccc3)CC2)cc1

Potency, active:
CCCN1CNc2c(c(=O)[nH]c(=S)n2CCc2cccc(OC)c2)C1 15.8 µM
COc1ccc(CCn2c3c(c(=O)[nH]c2=S)CN(C(C)C)CN3)cc1OC 44.7 µM
CCCN1CNc2c(c(=O)[nH]c(=S)n2CCc2c(Cl)cccc2Cl)C1 35.5 µM
CCCN1CNc2c(c(=O)[nH]c(=S)n2CCc2cc(C)ccc2C)C1 8.91 µM

Reference: PubChem BioAssay AID2113 (National Center for Advancing Translational Sciences (NCATS), 2009)
